# Test results as given in PubChem BioAssay.
# Calls of active or inactive are those of the source.
# Test: JC-1 mitochondrial signal, unstimulated HepG2 cells – cell-based, JC-1 fluorescence, 24 h, 100 nL compound, profiling panel (AID 1167)
# Conditions: HepG2 mitochondrial potential, higher = more signal
# Note: test concentration not given here.
row,SMILES,z-score
1,CC(C)c1ccc(NN2C(C(O)C(c3ccccc3)c3ccccc3)C=CC3C(=O)N(c4ccccc4)C(=O)C32)cc1 (stereo not given),-0.988
2,CCN(CC)c1ccc(N2CC=CC34O[C@@H]5/C=C\CCCOC(=O)C5[C@H]3C(=O)N(CCO)[C@@H]4C2=O)cc1 (stereo not given in full),-0.451
3,COCCCNC(=O)C1N=C(c2ccc(OCCCO)cc2)N(c2ccccc2)O1 (stereo not given),-0.205
4,COc1ccc([Si](C)(C)[C@H]2[C@H](CCO)O[C@@]3(C(=O)N(C)c4c(Br)cc(C)cc43)[C@@H]2C)cc1,-2.21
5,COC(=O)[C@@]1(Cc2ccccc2)[C@H]2c3cc(C(=O)N4CCCC4)n(CC4CC4)c3C[C@H]2CN1C(=O)c1ccccc1,1.51
6,O=C1O[C@H](c2ccccc2)[C@H](c2ccccc2)N2[C@H]1[C@@H](C(=O)Nc1nc3ccccc3s1)[C@]1(C(=O)Nc3ccc(C#CC4(O)CCCCCC4)cc31)[C@H]2c1ccc(OCCO)cc1,-3.77
7,COC(=O)[C@@]1(Cc2ccc(F)cc2)[C@H]2c3cc(C(=O)N4CCCC4)n(Cc4cc(C)n(C)n4)c3C[C@H]2CN1C(=O)c1ccccc1,2.16
8,CC(C)(C)OC(=O)CC[C@@]12N=C(c3ccc(OCCCO)cc3)O[C@@H]1c1ccccc1N(CCS(=O)(=O)c1ccccc1)C2=O,0.741
9,CC(C)(C)OC(=O)CC[C@]1(C(=O)NCC(O)CO)COC(c2ccc(OCCCO)cc2)=N1 (stereo not given in full),-0.76
10,C=CC[C@@]1(C(N)=O)N=C(c2ccc(OCCCO)cc2)O[C@@H]1c1ccccc1CN=[N+]=[N-],-2.45

# Test: JC-1 mitochondrial signal, unstimulated adipocytes – cell-based, JC-1 fluorescence, 3T3-L1 adipocytes, 24 h, 100 nL compound, profiling panel (AID 1168)
# Conditions: JC-1 mitochondrial fluorescence, higher = more signal, called active from +8 up or from −8 down
row,SMILES,z-score
1,COCCOC(=O)N1C(=O)[C@@]2(c3cc(C#Cc4ccc(OC)cc4)ccc31)[C@H](C(N)=O)[C@H]1C(=O)O[C@H](c3ccccc3)[C@H](c3ccccc3)N1[C@@H]2c1ccccc1OCCO,2.99 (inactive)
2,C=CCN1C(=O)[C@@]2(O[C@@H](CCO)[C@H]([Si](C)(C)c3ccc(OC)cc3)[C@H]2C)c2cc(NC(=O)c3ccc(OC)cc3)ccc21,1.58 (inactive)
3,COC(=O)[C@@]1(Cc2ccc(F)cc2)[C@@H]2[C@@H](CC(=O)[C@H]2CC(=O)C(=O)N(C)C)CN1C(=O)c1ccccc1,-0.554 (inactive)
4,O=C1C2C=CC(C(O)c3ccc(F)cc3)N(Nc3ccccc3F)C2C(=O)N1c1ccccc1 (stereo not given),-1.08 (inactive)
5,C=CCN(Cc1ccccc1)C(=O)C(c1cccs1)N(CCOCCO)C(=O)/C=C\C(=O)O (stereo not given),0.0415 (inactive)
6,C=C(CCCC)/C(=C/C[C@@H](OC(C)=O)c1ccccc1OCCO)c1cnc2ccccc2c1,-1.17 (inactive)
7,COc1cc2c(cc1OC)CN(C(=O)[C@@H]1[C@H]3C(=O)O[C@H](c4ccccc4)[C@H](c4ccccc4)N3[C@H](c3ccc(O)cc3)[C@@]13C(=O)Nc1ccc(C#CC4(O)CCCCCC4)cc13)CC2,-0.771 (inactive)
8,COCCOC(=O)N1C(=O)[C@@]2(c3cc(C#Cc4ccc(OC)cc4)ccc31)[C@H](c1ccc(O)cc1)N1[C@H](c3ccccc3)[C@H](c3ccccc3)OC(=O)[C@H]1[C@@H]2C(=O)NC[C@H](O)c1ccccc1,2.46 (inactive)
9,COCCOC(=O)N1C(=O)[C@@]2(c3cc(C#CC4=CCCCC4)ccc31)[C@H](C(=O)Nc1nc3ccccc3s1)[C@H]1C(=O)O[C@H](c3ccccc3)[C@H](c3ccccc3)N1[C@@H]2c1ccccc1OCCO,-0.2 (inactive)
10,CN(C)C(=O)[C@]1(Cc2ccccc2CN=[N+]=[N-])N=C(c2ccc(OCCCO)cc2)O[C@@H]1c1ccccc1CN=[N+]=[N-],-0.735 (inactive)
11,COc1ccc([C@H]2OC[C@@H]3CC4(CC=CC4)C(=O)N32)cc1,0.197 (inactive)
12,CCCC[C@@H]1C[C@H]1[C@@H](NC(=O)c1ccco1)c1ccc(C(=O)OC)cc1,-2.2 (inactive)
13,O=C1C[C@]2(c3ccc([N+](=O)[O-])cc3)C(=O)N(CCN3CCOCC3)c3cc(CO)ccc3[C@H]2N1C1CCCCC1,0.155 (inactive)
14,O=C(O)[C@@]1(CCS(=O)(=O)c2ccccc2)COC(c2ccc(OCCCO)cc2)=N1,0.148 (inactive)
15,COc1ccc(C(O)C2C=CC3C(=O)N(c4ccccc4)C(=O)C3N2Nc2ccccc2F)cc1OCc1ccccc1 (stereo not given),-0.838 (inactive)
16,CC(=O)NCCCC[C@@H]1NC(=O)[C@@H]2C[C@H](C(=O)NCCCCN(C)C)[C@H](c3cccc(OCCO)c3)N2C1=O,-0.24 (inactive)
17,O=C1NC(=O)C2C1C=CC(C(O)C(c1ccccc1)c1ccccc1)N2Nc1ccc(Cl)cc1Cl (stereo not given),-0.283 (inactive)
18,COC(=O)C(CC#Cc1ccc2c(c1)[C@]1(C(=O)N2)[C@H](c2ccc(O)cc2)N2[C@H](c3ccccc3)[C@H](c3ccccc3)OC(=O)[C@H]2[C@@H]1C(=O)Nc1nc2ccccc2s1)C(=O)OC,-0.719 (inactive)

row,SMILES,z-score
1,C=CCOC(=O)[C@H]1[C@@H]2C(=O)O[C@@H](c3ccccc3)[C@@H](c3ccccc3)N2[C@@H](c2ccc(OCCOC(=O)[C@@H]3C[C@@H]4C(=O)N5CCC[C@H]5C(=O)N4[C@@H]3c3cccc(OCCO)c3)cc2)[C@]12C(=O)Nc1ccccc12,-0.0892 (inactive)
2,COc1cc(CO)cc(I)c1O[C@H]1C=C(C(=O)NCCO)C[C@@H](N(CCN2CCOCC2)C(=O)C2CCOC2)[C@@H]1O (stereo not given in full),0.57 (inactive)
3,C=CCOC(=O)[C@@H]1[C@H]2C(=O)O[C@H](c3ccccc3)[C@H](c3ccccc3)N2[C@H](c2ccc(OCCOC(=O)[C@@H]3C[C@@H]4C(=O)N[C@@H](Cc5ccccc5)C(=O)N4[C@@H]3c3ccc(O)cc3)cc2)[C@@]12C(=O)Nc1ccc(I)cc12,0.865 (inactive)
4,C=CCNC(=O)[C@H]1[C@@H]2C(=O)O[C@@H](c3ccccc3)[C@@H](c3ccccc3)N2[C@@H](c2ccccc2OCCO)[C@]12C(=O)Nc1ccc(C#CC3=CCCCC3)cc12,2.75 (inactive)
5,Cc1ccc(S[C@]2(C(=O)NCCN3CCOCC3)CC(=O)N(Cc3ccccc3Cl)[C@@H]2c2ccc(CO)cc2)cc1,-0.41 (inactive)
6,COC(=O)[C@@]1(Cc2ccc(OC)cc2)[C@H]2c3cc(C(=O)N4CCCC4)n(Cc4ccccc4)c3C[C@H]2CN1C(=O)c1ccccc1,-1.07 (inactive)
7,CC(C)C(=C=CC[C@@H](O)c1ccccc1OCCO)CCO,0.235 (inactive)
8,CC(C)c1ccc(NN2C(C(O)C(c3ccccc3)c3ccccc3)C=CC3C(=O)N(c4ccccc4)C(=O)C32)cc1 (stereo not given),-0.8 (inactive)
9,CCN(CC)c1ccc(N2CC=CC34O[C@@H]5/C=C\CCCOC(=O)C5[C@H]3C(=O)N(CCO)[C@@H]4C2=O)cc1 (stereo not given in full),-0.381 (inactive)
10,COCCCNC(=O)C1N=C(c2ccc(OCCCO)cc2)N(c2ccccc2)O1 (stereo not given),-0.183 (inactive)
11,COc1ccc([Si](C)(C)[C@H]2[C@H](CCO)O[C@@]3(C(=O)N(C)c4c(Br)cc(C)cc43)[C@@H]2C)cc1,0.343 (inactive)
12,COC(=O)[C@@]1(Cc2ccccc2)[C@H]2c3cc(C(=O)N4CCCC4)n(CC4CC4)c3C[C@H]2CN1C(=O)c1ccccc1,-1.77 (inactive)
13,O=C1O[C@H](c2ccccc2)[C@H](c2ccccc2)N2[C@H]1[C@@H](C(=O)Nc1nc3ccccc3s1)[C@]1(C(=O)Nc3ccc(C#CC4(O)CCCCCC4)cc31)[C@H]2c1ccc(OCCO)cc1,-0.727 (inactive)
14,COC(=O)[C@@]1(Cc2ccc(F)cc2)[C@H]2c3cc(C(=O)N4CCCC4)n(Cc4cc(C)n(C)n4)c3C[C@H]2CN1C(=O)c1ccccc1,-1.13 (inactive)
15,CC(C)(C)OC(=O)CC[C@@]12N=C(c3ccc(OCCCO)cc3)O[C@@H]1c1ccccc1N(CCS(=O)(=O)c1ccccc1)C2=O,3.28 (inactive)
16,CC(C)(C)OC(=O)CC[C@]1(C(=O)NCC(O)CO)COC(c2ccc(OCCCO)cc2)=N1 (stereo not given in full),0.176 (inactive)
17,C=CC[C@@]1(C(N)=O)N=C(c2ccc(OCCCO)cc2)O[C@@H]1c1ccccc1CN=[N+]=[N-],-0.337 (inactive)
